This passage reports Potency results from PubChem BioAssay (Tox21).

Records with an inconclusive call do not appear. A structure can be active in one record and inactive in another. The source made the active and inactive calls. Unless noted, calls come from the whole dose curve.

The nature of assay [1]: Nuclear factor erythroid 2-related factor 2/antioxidant responsive element (Nrf2/ARE) small molecule agonists: qHTS cell viability counter screen in human keratinocytes (AID 1919968; active = well fitted curve in the direction sought with a large enough effect in the repeat runs; an effect the other way counts as inactive or inconclusive; note: nearly all actives have a fitted effect of over 55% in size). Put shortly:
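KeratinoSens HaCaT cells, 1,500/well, preincubated 5 h, then exposed to compounds in DMSO for 23 h at 37 C/5% CO2. Viability read as CellTiter-Fluor fluorescence after 1 h, in the same wells as the ARE-luciferase read.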

Assay [2] in a line: Nuclear factor erythroid 2-related factor 2/antioxidant responsive element (Nrf2/ARE) small molecule agonists: luciferase reporter gene qHTS assay in human keratinocytes (AID 1919969). Note: nearly all actives have a fitted effect of over 35% in size. Note: potency is the fitted concentration of half-maximal effect. Background: Reporter assays use an easily measured gene product as a stand-in for the process of interest.
In assay [3] the target is Gonadotropin-releasing hormone receptor (Homo sapiens) (UniProt P30968). Kind of assay: Human gonadotropin-releasing hormone receptor (GnRHR) small molecule agonists, calcium flux assay in GnRHR-HEK293 cells (AID 1920063). Note: nearly all actives have a fitted effect of over 35% in size. Put shortly:
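HEK293 cells stably expressing human GnRHR were dye-loaded for 1 h at 37 C. Compound was added in agonist mode and fluorescence (Ex/Em 480/540) recorded kinetically for 3 min. Fifteen concentrations, triplicates.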
(Calcium flux is commonly read through the fluorescence of an indicator in the cells.)

Assay [4] deals with KiSS-1 receptor (Homo sapiens) (UniProt Q969F8). Description: Human kisspeptin (KISS1R) small molecule agonists, calcium flux assay in KISS1R-HEK293 cells (AID 1920064; active = well fitted curve in the direction sought with a large enough effect in the repeat runs; an effect the other way counts as inactive or inconclusive). Put shortly:
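HEK293 cells stably expressing human KISS1R were loaded with calcium dye for 1 h at 37 C, then given compound; fluorescence (Ex/Em 480/540) was read kinetically for 3 min. Fifteen concentrations, triplicate.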

Assay [5] is described as follows: G protein-coupled receptor (GPCR) small molecule agonists, calcium flux assay: HEK293 wild type cell line counter screen (AID 1920065). Put shortly: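 Wild-type HEK293 cells plated 18 h, loaded with calcium dye 1 h at 37 C, then compounds added in agonist mode (ATP as positive control). Kinetic fluorescence Ex/Em 480/540 recorded 3 min at 1 sec intervals; 15 concentrations, triplicate.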

The nature of assay [6]: p53 small molecule agonists, cell-based qHTS assay with human liver microsomes (AID 1963577).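 Note: p53 response element beta-lactamase reporter cells with liver microsomes plus NADPH.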 Put shortly: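 With metabolic activation: human liver microsomes (0.5 mg/mL final) plus NADPH (0.5 mg/mL final) added alongside compounds to p53RE-bla cells; 16 h 37 C exposure; beta-lactamase read by LiveBLAzer fluorescence.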
A short description of assay [7]: p53 small molecule agonists, cell-based qHTS assay with human liver microsomes: qHTS cell viability counter screen (AID 1963579). Note: nearly all actives have a fitted effect of over 45% in size. Put shortly:
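Metabolic activation used human liver microsomes and NADPH, both 0.5 mg/mL final, over 16 hours at 37 C on p53RE-bla cells (4,000/well). Cytotoxicity measured by CellTiter-Glo luminescence, 30 min at room temperature.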
Background: In qHTS, concentration-response curves come from the screen itself.

The nature of assay [8]: p53 small molecule agonists, cell-based qHTS assay with rat liver microsomes: qHTS cell viability counter screen (AID 1963580). Note: nearly all actives have a fitted effect of over 45% in size. Put shortly:
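Viability is assessed in parallel with the p53 reporter read: HCT-116 p53RE-bla cells receive compounds plus rat microsomes and NADPH (0.5 mg/mL final apiece), incubate 16 h at 37 C, and then CellTiter-Glo luminescence is recorded.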

A short description of assay [9]: p53 small molecule agonists, cell-based qHTS assay: qHTS cell viability counter screen (AID 1963581). Note: nearly all actives have a fitted effect of over 45% in size. Put shortly:
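p53RE-bla HCT-116 cells, compounds added 5 h after plating and incubated 16 h at 37 C. Cytotoxicity measured in the same wells as intracellular ATP by CellTiter-Glo luminescence after 30 min at room temperature.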

Assay [10] addresses 5-hydroxytryptamine receptor 2A (Homo sapiens) (UniProt P28223). Kind of assay: 5-hydroxytryptamine receptor 2A (HTR2A) small molecule antagonists, cell-based qHTS assay (AID 1963586). Note: nearly all actives have a fitted effect of over 45% in size. Put shortly:
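Antagonist-mode intracellular calcium assay: DOI (4 nM) added after 5 min compound pre-incubation at room temperature to dye-loaded HTR2A-CHO cells. Fluorescence followed for 3 min, sampled every second.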

Assay [11] has the same target. Description: 5-hydroxytryptamine receptor 2A (HTR2A) small molecule agonists, cell-based qHTS assay (AID 1963587). Note: nearly all actives have a fitted effect of over 30% in size. Put shortly:
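CHO cells stably expressing human HTR2A, plated 18 h, loaded with calcium dye 1 h at 37 C. Agonist mode: compounds added and intracellular calcium fluorescence recorded kinetically for 2 min at 1 sec intervals.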

The target of assay [12] is Muscarinic acetylcholine receptor M1 (Homo sapiens) (UniProt P11229). Description: Cholinergic receptor muscarinic 1 (CHRM1) small molecule antagonists, cell-based qHTS assay (AID 1963588). Note: nearly all actives have a fitted effect of over 40% in size. Put shortly: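 CHRM1-CHO calcium-flux assay, antagonist mode. Cells were seeded 18 h, dye-loaded 1 h at 37 C and given compound for 5 min at RT, then acetylcholine was added at 50nM. FDSS fluorescence was read 3 min; 15 concentrations, three runs.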

For assay [13] the target is unchanged. Description: Cholinergic receptor muscarinic 1 (CHRM1) small molecule agonists, cell-based qHTS assay (AID 1963589). Note: nearly all actives have a fitted effect of over 35% in size. Put shortly:
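CHO cells stably expressing human CHRM1 were loaded with calcium dye for 1 h at 37 C, then compound was added in agonist mode. Intracellular calcium fluorescence was followed kinetically at 1 s intervals. Fifteen concentrations were tested in three independent runs.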

A short description of assay [14]: cAMP Responsive Elements (CRE) small molecule agonists, cell-based qHTS assay (AID 1963590). Put shortly:
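CRE-bla HEK 293T cells, 2,000/well in DMEM with 10% dialyzed FBS and 25 mM HEPES, pre-incubated 18 h at 37 C, then exposed to compound 3 h at 37 C. Beta-lactamase reporter read with LiveBLAzer B/G FRET substrate after 2 h at room temperature.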

A short description of assay [15]: cAMP Responsive Elements (CRE) small molecule antagonists, cell-based qHTS assay (AID 1963591; active = well fitted inhibition curve with a large enough effect in the signal ratio in the repeat runs, not every such curve was filed as active; the % refers to the signal ratio). Put shortly: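 CRE-bla HEK293T cells plated 18 h, then given compound plus NKH477 at 0.25 uM final for 3 h at 37C. Beta-lactamase reporter read with LiveBLAzer B/G FRET substrate after 2 h at room temperature.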
In assay [16] the target is Beta-2 adrenergic receptor (Homo sapiens) (UniProt P07550). Description: Adrenergic beta2 receptor (ADRB2) small molecule antagonists, cell-based qHTS assay (AID 1963592). Note: series mostly up to about 92 µM; nearly all actives have a fitted effect of over 50% in size. Put shortly:
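Cells (CHO, stable ADRB2 overexpression) incubated 18-20hr at 37C; compounds added from DMSO; agonist mix (1nM isoproterenol, 100uM IBMX, 25uM Ro-20-1724) added; 0.5hr RT; d2-cAMP and anti-cAMP-cryptate added; 1hr RT; 665/615 nm read.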

For assay [17], the target named is D(2) dopamine receptor (Homo sapiens) (UniProt P14416). Description: Dopamine D2 receptor (DRD2) small molecule agonists, cell-based qHTS assay (AID 1963594). Note: nearly all actives have a fitted effect of over 35% in size. Put shortly:
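HEK293 cells stably expressing human DRD2, pre-treated with PDE inhibitor Ro20-1724 (0.1 mM final) and compound 10 min at room temperature, then stimulated with NKH477 (200nM […]) for 30 min. cAMP read by HTRF (665/620 nm).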

Assay [18] has the same target. Kind of assay: Dopamine D2 receptor (DRD2) small molecule antagonists, cell-based qHTS assay (AID 1963595; active = well fitted inhibition curve with a large enough effect in the signal ratio in the repeat runs, with a control signal flat; the % refers to the signal ratio). Put shortly: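 Human DRD2 antagonist qHTS measuring cAMP by HTRF. The cells are exposed to compound for 10 min, then to NKH477 (200 nM) and quinpirole (12 nM) for 30 min at RT, with Ro20-1724 (0.1 mM) present throughout.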
In assay [19] the target is Beta-2 adrenergic receptor (Homo sapiens) (UniProt P07550). Description: Adrenergic beta2 receptor (ADRB2) small molecule agonists, cell-based qHTS assay (AID 1963593).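 Note: CHO cells stably overexpressing human ADRB2.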 Put shortly: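 CHO cells stably over-expressing ADRB2 were plated overnight at 37C, then dosed with compounds plus a stimulation mix containing 100uM IBMX and 25uM Ro-20-1724 for 0.5hr at room temperature. cAMP was measured by HTRF competition, 1hr.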
Sequence of Beta-2 adrenergic receptor (Homo sapiens) (P07550 whole entry, looked up): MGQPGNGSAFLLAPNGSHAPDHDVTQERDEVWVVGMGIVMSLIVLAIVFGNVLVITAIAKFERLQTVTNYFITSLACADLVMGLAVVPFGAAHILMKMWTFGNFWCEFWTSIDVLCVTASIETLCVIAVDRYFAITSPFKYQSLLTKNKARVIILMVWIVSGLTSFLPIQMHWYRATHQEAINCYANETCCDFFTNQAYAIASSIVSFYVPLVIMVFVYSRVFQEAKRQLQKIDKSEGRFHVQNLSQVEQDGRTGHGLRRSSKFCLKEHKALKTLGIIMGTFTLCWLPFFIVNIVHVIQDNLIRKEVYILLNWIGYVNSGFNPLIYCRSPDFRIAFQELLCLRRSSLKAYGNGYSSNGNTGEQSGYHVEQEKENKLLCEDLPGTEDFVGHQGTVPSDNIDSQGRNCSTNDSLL

Sequence of KiSS-1 receptor (Homo sapiens) (Q969F8 whole entry, looked up): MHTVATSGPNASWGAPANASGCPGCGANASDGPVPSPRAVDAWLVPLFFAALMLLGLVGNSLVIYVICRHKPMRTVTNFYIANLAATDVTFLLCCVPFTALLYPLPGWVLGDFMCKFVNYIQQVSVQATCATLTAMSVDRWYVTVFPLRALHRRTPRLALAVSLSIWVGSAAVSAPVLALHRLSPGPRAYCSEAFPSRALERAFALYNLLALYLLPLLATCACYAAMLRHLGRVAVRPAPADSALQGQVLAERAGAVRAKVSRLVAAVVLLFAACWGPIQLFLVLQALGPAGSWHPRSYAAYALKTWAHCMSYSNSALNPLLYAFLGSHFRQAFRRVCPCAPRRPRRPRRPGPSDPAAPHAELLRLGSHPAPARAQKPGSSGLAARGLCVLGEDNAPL
Sequence of Muscarinic acetylcholine receptor M1 (Homo sapiens) (P11229 whole entry, looked up): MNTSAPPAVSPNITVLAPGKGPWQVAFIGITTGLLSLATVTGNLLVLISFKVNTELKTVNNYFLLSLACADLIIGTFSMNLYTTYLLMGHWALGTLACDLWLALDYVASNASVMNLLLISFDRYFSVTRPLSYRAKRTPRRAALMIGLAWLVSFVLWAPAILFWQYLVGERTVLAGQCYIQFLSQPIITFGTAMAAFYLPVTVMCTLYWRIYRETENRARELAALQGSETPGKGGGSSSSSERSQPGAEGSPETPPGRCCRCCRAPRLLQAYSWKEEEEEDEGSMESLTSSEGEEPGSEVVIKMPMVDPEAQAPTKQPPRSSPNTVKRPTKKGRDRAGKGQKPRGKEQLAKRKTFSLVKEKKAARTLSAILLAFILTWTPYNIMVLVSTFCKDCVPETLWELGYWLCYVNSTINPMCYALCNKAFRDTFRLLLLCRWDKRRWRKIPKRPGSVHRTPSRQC
Sequence of D(2) dopamine receptor (Homo sapiens) (P14416 whole entry, looked up): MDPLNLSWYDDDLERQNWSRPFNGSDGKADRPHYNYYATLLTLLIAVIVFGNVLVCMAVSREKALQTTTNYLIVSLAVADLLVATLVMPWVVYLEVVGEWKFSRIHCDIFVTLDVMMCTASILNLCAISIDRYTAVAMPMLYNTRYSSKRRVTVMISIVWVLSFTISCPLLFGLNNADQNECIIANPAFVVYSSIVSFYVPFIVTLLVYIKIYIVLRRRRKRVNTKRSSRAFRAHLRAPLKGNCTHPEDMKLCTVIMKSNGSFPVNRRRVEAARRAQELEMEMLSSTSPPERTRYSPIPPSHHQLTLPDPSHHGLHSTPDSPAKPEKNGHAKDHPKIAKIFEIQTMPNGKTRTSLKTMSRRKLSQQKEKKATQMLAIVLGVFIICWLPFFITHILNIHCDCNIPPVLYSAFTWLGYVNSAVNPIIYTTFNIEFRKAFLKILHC
Sequence of Gonadotropin-releasing hormone receptor (Homo sapiens) (P30968 whole entry, looked up): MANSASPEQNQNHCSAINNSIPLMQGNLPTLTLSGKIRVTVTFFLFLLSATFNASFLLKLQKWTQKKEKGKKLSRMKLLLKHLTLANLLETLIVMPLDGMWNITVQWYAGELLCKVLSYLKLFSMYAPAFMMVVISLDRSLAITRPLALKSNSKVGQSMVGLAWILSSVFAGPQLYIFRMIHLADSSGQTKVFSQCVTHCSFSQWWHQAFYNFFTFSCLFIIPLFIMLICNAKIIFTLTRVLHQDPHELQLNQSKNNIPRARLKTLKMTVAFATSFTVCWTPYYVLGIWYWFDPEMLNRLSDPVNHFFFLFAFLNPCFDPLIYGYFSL
Sequence of 5-hydroxytryptamine receptor 2A (Homo sapiens) (P28223 whole entry, looked up): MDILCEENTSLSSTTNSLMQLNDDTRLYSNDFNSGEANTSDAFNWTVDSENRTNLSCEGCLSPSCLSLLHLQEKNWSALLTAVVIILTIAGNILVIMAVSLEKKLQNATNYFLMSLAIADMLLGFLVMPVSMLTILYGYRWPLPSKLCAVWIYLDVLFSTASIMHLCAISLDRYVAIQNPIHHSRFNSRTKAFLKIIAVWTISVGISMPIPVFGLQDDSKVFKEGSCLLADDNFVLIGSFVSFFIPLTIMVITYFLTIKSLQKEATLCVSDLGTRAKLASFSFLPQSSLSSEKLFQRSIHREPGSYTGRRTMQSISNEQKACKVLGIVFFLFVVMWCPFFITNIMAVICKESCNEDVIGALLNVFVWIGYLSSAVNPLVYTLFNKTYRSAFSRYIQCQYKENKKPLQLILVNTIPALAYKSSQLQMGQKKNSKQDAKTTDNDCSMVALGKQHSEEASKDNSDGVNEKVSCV

Turning to `CNC[C@H](O)[C@@H](O)[C@H](O)[C@H](O)CO`, the Potency entry in assay [1], in assay [2], in [3], in [4], in [5] and in assay [6] was “inactive” throughout. Besides, the Potency result in assay [7], in [8], in assay [9], in assay [10], in assay [11] and in [12] was “inactive” throughout. The Potency result in [13], in assay [14], in assay [15], in assay [16], in assay [17] and in assay [18] was “inactive” each time.

For `O=C(O)c1cccc(C(=O)O)c1`, the Potency entry in [1], in assay [2], in assay [3], in assay [4], in [5] and in [7] was “inactive” in each case. For the same molecule, the Potency result in assay [8], in assay [9], in [10], in [12], in [14] and in [15] was “inactive” each time. Also, the Potency entry in assay [16], in assay [19], in assay [17] and in assay [18] was “inactive” each time.

For `Cc1c(N(C)C)c(=O)n(-c2ccccc2)n1C`, the Potency result in assay [1], in [3], in assay [4], in assay [5], in assay [7] and in [8] was “inactive” in each case. In addition, the Potency entry in assay [9], in [10], in assay [11], in assay [12], in assay [13] and in assay [14] was “inactive” each time. For the same molecule, the Potency result in [15], in assay [16], in assay [17] and in assay [18] was “inactive” in each case. In assay [2], the Potency was 69.8 µM (active) and inactive.

`CN1CCC[C@H]1c1cccnc1`: the Potency entry in [1], in assay [2], in assay [3], in [4], in [5] and in assay [7] was “inactive” in each case. Further, the Potency entry in assay [8], in assay [9], in assay [15], in assay [16], in assay [19] and in assay [17] was “inactive” each time. For the same molecule, the Potency result in [18] is “inactive”.

For the molecule `CC(=O)CCC(=O)O`, the Potency result in [1], in assay [2], in assay [3], in [4], in [5] and in [7] was “inactive” each time. For the same molecule, the Potency result in assay [8], in assay [9], in assay [10], in assay [11], in [12] and in [13] was “inactive” each time. The Potency result in assay [14], in [15], in assay [16], in assay [19], in assay [17] and in [18] was “inactive” in each case.

In the case of `CC1=CCC2CC1C2(C)C` (stereo unspecified), the Potency result in [1], in [2], in [3], in [4], in assay [5] and in [7] was “inactive” in each case. Further, the Potency entry in assay [8], in [10], in assay [11], in [12], in assay [13] and in assay [14] was “inactive” throughout. For the same molecule, the Potency entry in assay [15], in assay [16], in [19], in [17] and in assay [18] was “inactive” throughout.

With `Cc1ccc(N)c([N+](=O)[O-])c1`, the Potency result in [1], in assay [2], in assay [3], in assay [4], in assay [5] and in assay [7] was “inactive” throughout. Further, the Potency entry in assay [8], in [9], in assay [10], in assay [11], in [12] and in assay [13] was “inactive” in each case. For the same molecule, the Potency result in [14], in assay [15], in [19], in assay [17] and in assay [18] was “inactive” throughout.
